# This is a sample that favours compounds with a hit; in the whole collection about 5.5% have one here.
# RORg inh: ROR gamma (mouse) transcription inhibition | Potency, µM (highest dose often 53.6 µM), actives largely listed as inhibitors | Drosophila S2 Gal4-RORgamma UAS-luciferase reporter, 20 h | AID 2551 | hit rate 5.4% among 310,000; also: nearly all actives have a fitted effect of over 60% in size
# Target sequence (P51450 whole entry, looked up, the tested form may be a part): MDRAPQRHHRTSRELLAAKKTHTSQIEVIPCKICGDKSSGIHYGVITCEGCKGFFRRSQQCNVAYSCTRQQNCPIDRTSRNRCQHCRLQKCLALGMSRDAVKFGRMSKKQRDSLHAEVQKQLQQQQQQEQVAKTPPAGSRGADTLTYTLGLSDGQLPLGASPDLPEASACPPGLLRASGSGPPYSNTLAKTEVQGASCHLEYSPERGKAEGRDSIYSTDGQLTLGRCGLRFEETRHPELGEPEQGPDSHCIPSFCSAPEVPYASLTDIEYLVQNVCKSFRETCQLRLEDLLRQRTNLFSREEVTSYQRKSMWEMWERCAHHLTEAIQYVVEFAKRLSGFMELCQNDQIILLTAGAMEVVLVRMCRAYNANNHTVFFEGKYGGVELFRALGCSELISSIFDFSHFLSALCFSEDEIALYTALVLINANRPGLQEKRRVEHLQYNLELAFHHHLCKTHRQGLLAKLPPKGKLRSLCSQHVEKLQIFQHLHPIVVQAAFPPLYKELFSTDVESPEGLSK
#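 A Gal4/UAS one-hybrid system in insect cells: metallothionein-promoter Gal4–ROR gamma fusion plus Photinus luciferase reporter. Copper sulfate 700 uM final, 20 hr ambient incubation, luminescent detection after 10 min with reagent.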
# uPA surface inh: cell surface uPA generation inhibition; AID 540303; cell surface uPA generation assay, qHTS; hit rate 0.31% among 330,000; Potency, µM (doses to about 38.3 µM), usual class: inhibitors; active = well fitted inhibition curve with a large enough effect; inconclusive = small, poorly fitted or top-dose-only effect; inactive = no such curve, though single readings can be large or run the other way; tested in mouse RAW 264.7 cells; also: nearly all actives have a fitted effect of over 55% in size
# VP16 counter: inhibits Gal4-VP16 luciferase reporter, ROR gamma counter-screen; hit rate 3.5% among 310,000; Potency, µM (top dose mostly 53.6 µM), actives largely listed as inhibitors; Drosophila S2 Gal4-VP16 UAS-luciferase, luminescence, 20 h;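 also: Gal4-VP16 expression switched on by copper sulfate through the metallothionein promoter; nearly all actives have a fitted effect of over 50% in size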
# Chronic BCR inh: chronic active BCR signaling inhibition; ABC-DLBCL IkBa-CBG/CBR reporter, luminescence ratio, 4 h; Potency, µM (series often up to 46.1 µM), hits mostly inhibitors; hit rate 0.05% among 340,000; active = well fitted inhibition curve with a large enough effect in the signal ratio, with a control signal flat, not every such curve was filed as active; inconclusive = small, poorly fitted or top-dose-only effect, or effect the other way, or a change in a side signal; the % refers to the signal ratio
#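 Cell line TMD8 (human ABC DLBCL), stably expressing tet-inducible CBG68-IkBa fusion and CBR; IMDM/0.5% FBS; cpd up to 46 uM; dox induction, 4 h, 37C/5% CO2; dual luminescence; green/red ratio; MG132 control.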
# a7 integrin act: activates integrin-mediated alleviation for muscular dystrophy; alpha7betagal myoblasts, beta-gal FDG fluorescence, 48 h; Potency, µM (highest dose often 38.3 µM), most hits filed as activators; hit rate 0.064% among 350,000; AID 624291; also: nearly all actives have a fitted effect of over 60% in size
#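 alpha7betagal+/- myoblasts (passage 13, 250/well) treated 48 h at 37C with compounds at 1:260 dilution of DMSO stock. Lysed, then beta-galactosidase activity read as FDG fluorescence (ex 480/em 540) after 30 min, with pre-read for autofluorescence.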
# Mito fusion act: mitochondrial division inhibition or fusion activation; Potency, µM (titrated, usually from 46.1 µM), most hits filed as activators; hit rate 0.23% among 320,000; S. cerevisiae fusion-defective mutant growth rescue, CellTiterGlo 48 h; also: nearly all actives have a fitted effect of over 45% in size
#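 Temperature-sensitive fusion-defective S. cerevisiae (e.g. fzo1-1, mgm1-5) were grown with compound in YPEG medium (3% ethanol, 3% glycerol) for 48 hours at 37C. Growth rescue was measured as viability by CellTiterGlo luminescence after 10 minutes at ambient.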
# A number is an active result; i = inactive; ? = inconclusive; nt = not tested or not shown; [ ] = remark or other dose. Unless noted, calls follow the shape of the dose curve; as a rule, active = well fitted curve in the direction sought with a large enough effect; inconclusive = small, poorly fitted or top-dose-only effect, or another doubt; inactive = no such curve, though single readings can be large; an effect the other way counts as inactive or inconclusive.
SMILES,RORg inh,uPA surface inh,VP16 counter,Chronic BCR inh,a7 integrin act,Mito fusion act
COC(=O)[C@@]1(Cc2ccc(OC)cc2)[C@@H]2C(=CC(=O)[C@H]2CC(=O)C(=O)N(C)C)CN1C(=O)c1ccccc1,?,?,?,?,i,i
COc1ccccc1-c1n[nH]c(=S)n1N,i,i,i,i,i,i
CC1C/C(=N/N2C(=O)CSC2=S)CC(C)(C)C1 (centres undefined),10µM,i,i,i,i,i
Oc1ccc(CNc2ccccc2)c2cccnc12,15.8µM,i,0.794µM,?,i,i
Oc1ccc(Br)cc1-c1nc2cnccn2c1NC1CCCCC1,13µM,i,?,?,i,i
CC(C)(C)N(Cc1ccccc1)C(=O)CSc1ncn[nH]1,i,i,i,i,i,31.6µM
CC(C)CCNC(=O)C1CCN(S(=O)(=O)c2ccc(-n3cnnn3)cc2)CC1,i,i,i,i,i,i
CCC(=O)Nc1nc2ccccc2n1Cc1ccccc1Cl,0.4µM,?,2.8µM,i,i,i
CC(=O)N(C)C[C@@H]1Oc2ncc(C#Cc3ccc(F)cc3)cc2C(=O)N([C@@H](C)CO)C[C@H]1C,nt,nt,nt,nt,i,nt
NNc1nc2c(F)cccc2s1,16µM,i,?,?,i,i
COc1ccc(NC(=S)N/N=C2/CCCc3c(C)cc(C)cc32)cc1,2.8µM,i,?,i,i,i
CC1Sc2ccc(C(=O)NCc3ccccn3)cc2NC1=O (centres undefined),nt,3.16µM,nt,i,i,i
CCCCCCCCCCCCCCC(C(=O)OC)C(O)(CC(=O)OC)C(=O)OC (centres undefined),i,nt,i,nt,nt,nt
COc1cccc(C2=Nn3c(nnc3-c3cc(OC)ccc3OC)SC2)c1,i,nt,i,nt,nt,nt
O=c1c(O)c(-c2cc(O)c(O)c(O)c2)oc2cc(O)ccc12,i,nt,i,nt,nt,nt
COc1ccc2c(c1)CCC/C2=N\NC(=O)c1ccoc1C,40µM,i,?,?,i,i
CC(=O)N(C)c1ccc(NC(=S)Nc2ccc(C(C)C)cc2)cc1,7.1µM,i,22µM,i,i,i
COc1ccc(O)c(/C=N/NC(=O)CCC(=O)Nc2ccc(C)cc2)c1,6.31µM,i,i,i,i,i
S=c1[nH]nc(-c2ccccc2)n1/N=C/c1cccs1,4µM,i,i[0.365 µM],?,i,i
CCOC(=O)c1oc2ccc(S(=O)(=O)n3nc(-c4ccc(OC)cc4)cc3N)cc2c1C,i,?,i,i,i,12.6µM
CC(=O)c1cccc(NC(=S)NC(=O)Cc2ccccc2)c1,1.4µM,i,5µM,i,i,i
O=C(COC(=O)/C=C/C(=O)N1CCN(c2ccccc2)CC1)NC(c1ccccc1)c1ccccc1,?,6.31µM,?,?,i,i
COc1ccc(-c2nnc(NC(=O)CSc3ccc(C)cc3)s2)cc1OC,i,i,i,?,i,i
Cn1cccc1/C=C1\SC(=Nc2ccc(O)cc2)NC1=O,i,?,i,?,i,i
O=C(Nc1ncnc2sc3c(c12)CCCCC3)c1ccccc1,11.2µM,i,20µM,i,i,i
SMILES,RORg inh,uPA surface inh,VP16 counter,Chronic BCR inh,a7 integrin act,Mito fusion act
Cn1cc(/C=C2/SC(=O)N(c3ccccc3)C2=O)c2ccccc21,i,i,i,i,i,i
CC1CN(S(=O)(=O)c2ccc(C(=O)Nc3ccccc3F)cc2)CC(C)O1 (centres undefined),nt,i,nt,i,i,nt
CCN(Cc1ccccc1)c1ccc(/C=C(\C#N)c2ccccn2)cc1,?,i,?,?,i,i
Cn1nc(C(=O)Nc2nc3ccccc3[nH]2)ccc1=O,?,i,?,?,i,i
CCCCn1c(N)c(N(CC(C)C)C(=O)CSc2nnc(-c3ccc(Cl)cc3)o2)c(=O)[nH]c1=O,nt,i,nt,i,i,i
COc1cc2c(ccc3cc(OC)c(OC)c(O)c32)cc1O,i,10µM,i,?,i,i
O=C(NCCCN1CCOCC1)c1ccc(NS(=O)(=O)c2cccc([N+](=O)[O-])c2)cc1,nt,i,nt,i,i,i
Cc1[nH]nc(Nc2ccc(C(C)C)cc2)c1[N+](=O)[O-],i,i,?,?,i,i
COc1cc(OC)cc(C(=O)NNC(=O)c2ccccn2)c1,4.5µM,i,5.6µM,?,i,i
COc1ccc2cnn(-c3ccc(OC(F)(F)F)cc3)c(=O)c2c1OC,?,i,i,?,i,i
COc1ccccc1-n1c(-c2ccccc2)c[nH]c1=S,2.8µM,i,?,i,i,?
Cc1ccc(NS(=O)(=O)c2cc(NC(=O)c3ccc4c(c3)NC(=O)CS4)ccc2Cl)c(C)c1,?,i,i,i,i,i
C/C(=N\NC(=O)c1nonc1N)c1cccs1,0.32µM,i,i,?,i,i
CCc1ccc(-n2cc(-c3ccc([N+](=O)[O-])cc3)[nH]c2=S)cc1,11µM,i,?,i,i,i
CC(COc1ccc(C(C)C)cc1)NC(=O)c1ccc(Br)o1 (centres undefined),?,nt,?,i,nt,i
CCc1ccc(NC(=S)/N=C(\N)Nc2nc(C)c3cc(CC)ccc3n2)cc1,1.12µM,i,7.08µM,i,i,i
O=C(c1cccc([N+](=O)[O-])c1)c1ccccn1,i,i,i,i,i,i
COc1ccc(NC(=O)c2ccc3c(=O)n(-c4ccc(OC)cc4OC)c(=S)[nH]c3c2)cc1,5.01µM,i,11.2µM,i,i,i
CCOCCOC(=O)C1=C(C)N(C)C(=O)NC1c1ccccc1Cl (centres undefined),i,i,i,i,i,i
CCCCC(=O)NC(=S)Nc1cccc(Cl)c1N1CCCCC1,1.6µM,i,5µM,i,i,i
COc1ccc2ccc3c(c2c1)N=CC1(O3)N(C)c2ccccc2C1(C)C (centres undefined),?,i,i,?,i,i
CC(=O)N1CCC(=NNc2ncc(C(F)(F)F)cc2Cl)CC1,3.16µM,nt,?,i,i,i
COc1ccc(/C=N/NC(=O)CSc2nnc(C)n2-c2ccccc2)c(OC)c1OC,i,i,i,i,i,i
Cc1ccccc1C(=O)Nc1cccc(-c2ccc(N3CCOCC3)nn2)c1,nt,i,nt,?,i,i
CCOC(=O)CNC(=O)O[C@H]1C(=O)c2ccc(OC)cc2O[C@@H]1c1ccc2c(c1)OCO2,i,nt,i,nt,nt,nt
COc1ccc(OCC(=O)NNC(=O)c2ccccn2)cc1,13µM,i,?,i,i,i
CCC(C)c1ccc(NC(=S)NCc2cccnc2)cc1 (centres undefined),?,i,22.4µM,i,i,i
Cc1ccc(/C=N/NC(=O)c2nnn(-c3nonc3N)c2CN(C)c2ccccc2)s1,17.8µM,i,?,i,i,i

# Source: PubChem BioAssay
